CYP2C19 act = human CYP2C19 activators, primary screen, biochemical, luminescence. Cytochrome P450 2C19 (Homo sapiens), P33261. recombinant CYP2C19, luciferin-H EGE luminescence; hits give high values; 0 = fully inhibited enzyme, 1 = untreated enzyme. activation factor at 5 µM. 96,000 tested, under 10 active. AID 1025, 2008;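 active = activation factor of at least 2 at 5 µM in the primary screen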
CYP2C19 inh = blockers of cytochrome P450 2C19 activity – biochemical, luminescence, ADME assay, primary screen | CYP2C19 Supersomes, luciferin-H EGE luminescence, 30 min | 96,000 compounds, 21% hits | P33261 | AID 778, 2007 | inhibition, % at 5 µM;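 active = CYP2C19 inhibition above a set limit at 5 µM in the primary screen, cut at about 50% in these data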
PLK1 inh = human PLK1 kinase inhibitors, primary screen, biochemical, TR-FRET. Serine/threonine-protein kinase PLK1 (Homo sapiens), P53350. recombinant PLK1 kinase, TR-FRET peptide phosphorylation. inhibition, % at 10 µM. 97,000 compounds, 0.53% hits. AID 619, 2007;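 active = inhibition of 50% or more in the single-concentration screen; inactive = inhibition below 50%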
CYP2C9 activ = human CYP2C9 activators, primary screen, biochemical, luminescence. Cytochrome P450 2C9 (Homo sapiens), P11712. recombinant CYP2C9, luciferin-H conversion; hits give high values; factor 1 = untreated enzyme, 0 = blocked. activation factor at 5 µM. 96,000 compounds, 1.4% hits. AID 1024, 2008;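 active = activation factor of 2 or more for CYP2C9 at a 5 µM dose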
PLK1 PBD inh = Plk1 polo box domain binding inhibitors, primary screen, biochemical, fluorescence polarization. Plk1 PBD phosphopeptide binding. inhibition, %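 (tested at about 20 µM)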. AID 693, 2007. Serine/threonine-protein kinase PLK1 (Homo sapiens), P53350. 97,000 compounds, 0.13% hits; in the data active = inhibition above about 34%, passing the limit was not always enough
CYP2C9 inh = blockers of cytochrome P450 2C9 activity – biochemical, luminescence, ADME assay, primary screen; P11712; CYP2C9 Supersomes, luciferin-H conversion; inhibition, % at 5 µM; 96,000 compounds, 20% hits; AID 777, 2007;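 active = blocking of liver enzyme CYP2C9 beyond about 50% at 5 µM, limit read from the data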
Of the large screens only hits and unclear results are named; the others gave an inactive call. Hits are enriched below; roughly 28% of the tested compounds scored in any of these assays.

CCN(CC)c1ccc(C2CC(=O)Nc3cc(OC)c(OC)cc32)cc1 (configuration not stated)	none
O=C(Nc1ccccn1)C12CC3CC(CC(C3)C1)C2	CYP2C9 inh 91.8
O=C1c2ccccc2C(=O)N1CCCCN(C(=O)c1ccc([N+](=O)[O-])cc1)c1ccc(Cl)cc1	CYP2C9 inh 54
CC1CN(C(=O)CN2C(=O)c3ccccc3C2=O)CC(C)O1 (configuration not stated)	none
O=C(CS(=O)c1cccc(C(F)(F)F)c1)Nc1ccc(Cl)cc1Cl (configuration not stated)	CYP2C19 inh 100, CYP2C9 activ 2.1
Cn1nc(C(F)(F)F)c(C#N)c1N1CCN(c2ccc(F)cc2)CC1	CYP2C19 inh 78, CYP2C9 inh 82
CCCCOC(=O)c1ccc(NC(=O)c2nn(C)cc2Br)cc1	none (no result: CYP2C19 act, CYP2C19 inh, CYP2C9 activ, CYP2C9 inh)
O=C(CNS(=O)(=O)c1cccs1)N1CCN(c2ccccn2)CC1	none
COCCOC(=O)c1c(C)oc2ccc(OC(=O)c3ccc4c(c3)OCO4)cc12	CYP2C9 inh 87
CCCc1cc(C(=O)N2CCN(C(c3ccccc3)c3ccccc3)CC2)no1	CYP2C9 inh 83 (no result: PLK1 inh, PLK1 PBD inh)
O=C(CCn1nc(-c2ccccc2)ccc1=O)N1CCN(c2ccccn2)CC1	none (no result: PLK1 inh, PLK1 PBD inh)
COc1cccc(N2C(=O)C(c3ccccc3)=C(c3nc4ccccc4s3)C2NC(C)=O)c1 (configuration not stated)	CYP2C19 inh 56, CYP2C9 inh 51
C/C(=N/NC(=O)CNc1ccc(C)cc1)c1ccc(Br)s1	none
CSc1nc(N)c2c3c(sc2n1)COC(C(C)C)C3 (configuration not stated)	CYP2C19 inh 94.5
CCn1c(NCc2ccc3c(c2)OCO3)nc2ccccc21	CYP2C19 inh 73
Cc1ccc(NC(=O)CN2CCN(CCN=CC3=C(O)CC(C)(C)CC3=O)CC2)cc1	none
CC(C)c1ccc(NC(=O)C2C3C=CC4(CN(CCCN5CCOCC5)C(=O)C24)O3)cc1 (configuration not stated)	none
Cc1cccc(N(CC(=O)Nc2ccccc2F)S(C)(=O)=O)c1	CYP2C19 inh 92.1, CYP2C9 inh 69.0
CCOC(=O)c1cnn(CC2CCCCC2)c1N	CYP2C19 inh 60.5, CYP2C9 inh 92.4 (no result: PLK1 inh, PLK1 PBD inh)
C=CCn1c(SCC(=O)N2CCN(c3ccc(F)cc3)CC2)nnc1-c1ccco1	none (no result: PLK1 inh, PLK1 PBD inh)
Cc1ccc(S(=O)(=O)N2CCCCC2)cc1C(=O)Nc1ccc(N2CCOCC2)cc1	none
CC1Cc2ccccc2N1C(=O)CSc1nnnn1C1CCCC1 (configuration not stated)	CYP2C9 inh 57.5
CC(c1ccccc1)C1C(C#N)=C(N)OC2=C1C(=O)CCC2 (configuration not stated)	CYP2C19 inh 62.1
O=c1cnc2ccccc2n1CC1CCCCC1	CYP2C19 inh 95.8
COC(=O)c1cc(OC)c(OC)cc1NC(=S)N1CCN(C)CC1	CYP2C19 inh 65
O=C(CNc1ccccc1)N/N=C/c1ccc([N+](=O)[O-])o1	none
COc1ccc2c(c1)NC(=O)CC(c1ccccc1)=N2	CYP2C19 inh 74.7
Cc1ccc(N2CC(C(=O)Nc3ccccc3C(=O)NC3CCCCC3)CC2=O)cc1C (configuration not stated)	none (no result: CYP2C19 act, CYP2C19 inh, CYP2C9 activ, CYP2C9 inh)
O=C(CSc1cn(Cc2ccccc2)c2ccccc12)N1CCOCC1	CYP2C19 inh 87.8
CCOC(=O)c1cc(NC(=O)Nc2ccccc2OC)c(C)nc1C	none
CCOc1ccc(C(CCc2ccccc2)NC(=O)c2ccccc2OC)cc1OCC (configuration not stated)	CYP2C19 inh 64, CYP2C9 inh 85
O=C(NCCC(=O)N1CCN(c2ncccn2)CC1)c1ccccc1Cl	CYP2C9 inh 54
Cc1cc(SCCC(=O)O)nc2ccccc12	none
O=C(c1ccccn1)N1CCN(c2ccc(C(F)(F)F)cn2)CC1	none (no result: CYP2C19 act, CYP2C19 inh, CYP2C9 activ, CYP2C9 inh)
N#Cc1c(NC(=O)CSc2nc(-c3ccco3)cc(C(F)(F)F)n2)sc2c1CCCC2	none
Cc1ccccc1NC(=O)Cn1c(=O)n(C)c2ccccc21	none
CCCOc1ccc(/C(O)=C2/C(=O)C(=O)N(c3cc(C)on3)C2c2ccc(C(=O)OC)cc2)cc1 (configuration not stated)	none
